We go through 26 compounds from the supplement of paper PMC10037445.

For test [1], the system named is RAW-Dual. The test can be described thus: IRF Lucia reporter activity, fold change vs agonist alone; cytotoxicity flag (confluency mask): not cytotoxic; higher = enhanced IRF activity. Summed up:
(§1)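 Reporter activity is given as fold change relative to agonist-alone wells. To measure it, 50 nL of library stock was pin-tooled onto RAW-Dual macrophages (50,000 cells/well, DMEM, 384-well plates), a PRR agonist followed 1 h later, and cells stayed at 37 °C, 5% CO2. Twenty hours on, supernatant was assayed for IRF (QuantiLuc luminescence) and NF-κB (QuantiBlue, 620 nm absorbance), and wells under 70% of agonist-control IncuCyte confluency in both mask sets were marked cytotoxic.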

In test [2] the test system is RAW-Dual. In words: IRF Lucia reporter activity, fold change vs agonist alone; higher = enhanced IRF activity. The settings on record: agonist: MPLA (TLR4) […]. Summed up: as §1
Test [3] has as its system RAW-Dual. In words: IRF Lucia reporter activity, fold change vs agonist alone; cytotoxicity flag (confluency mask): cytotoxic (confluency <70% of control); higher = enhanced IRF activity. Summed up:
as §1

Setting [4] is: agonist: 3'3'-cGAMP (STING) 10 ug/mL.
The mark [5] stands for this setting: library stock concentration (final ~1000-fold dilution): 10 mM, cytotoxicity flag (confluency mask): not cytotoxic.
[6] abbreviates: library stock concentration (final ~1000-fold dilution): 10 mM, cytotoxicity flag (confluency mask): cytotoxic (confluency <70% of control).

Over roughly 2,900 compounds, “IRF Lucia reporter activity, fold change vs agonist alone” has its median near 0.9; the highest 2% begin near 2.8. The full list was thinned out, with the highest values kept by preference.

For `NC(=O)C(CCC(F)(F)F)N(Cc1ccc(-c2ncon2)cc1F)S(=O)(=O)c1ccc(Cl)cc1` (stereo not drawn) (library stock concentration (final ~1000-fold dilution): 10 mM), the “IRF Lucia reporter activity” value turned out to be 0.94 in the test on RAW-Dual [1] (setting [4]) and 1.56 with RAW-Dual [1] (agonist: LPS (TLR4) 0.1 ug/mL).
With `NC(=O)C(CCC(F)(F)F)N(Cc1ccc(-c2ncon2)cc1F)S(=O)(=O)c1ccc(Cl)cc1` (stereo not drawn), the “IRF Lucia reporter activity” value with RAW-Dual [2] (setting [5]) came out at 1.3.
On to `CC1COCCN1c1cc(C2(S(C)(=N)=O)CC2)nc(-c2ccnc3[nH]ccc23)n1` (stereo not drawn) (library stock concentration (final ~1000-fold dilution): 10 mM), for which the “IRF Lucia reporter activity” value in the test on RAW-Dual [1] (setting [4]) came to 0.193; in the test on RAW-Dual [1] (agonist: LPS (TLR4) 0.1 ug/mL), 1.39.
In the case of `COc1cc(C=CC(=O)OCC[N+](C)(C)C)cc(OC)c1O` (library stock concentration (final ~1000-fold dilution): 10 mM), the “IRF Lucia reporter activity” value in the test with RAW-Dual [1] (setting [4]) amounted to 0.894; in the test on RAW-Dual [1] (agonist: LPS (TLR4) 0.1 ug/mL), 1.04.
On to `O=c1cc(N2CCOCC2)oc2c(-c3ccccc3)cccc12`, for which the “IRF Lucia reporter activity” value with RAW-Dual [2] (setting [6]) was found to be 0.627.
In the case of `O=c1cc(N2CCOCC2)oc2c(-c3cccc4c3sc3ccccc34)cccc12` (library stock concentration (final ~1000-fold dilution): 2 mM), the figures for the “IRF Lucia reporter activity” value in the test on RAW-Dual [1] (setting [4]) and in the test with RAW-Dual [1] (agonist: LPS (TLR4) 0.1 ug/mL) were 0.548 and 7.23, respectively.
On to `O=c1cc(N2CCOCC2)oc2c(-c3ccccc3)cccc12` (library stock concentration (final ~1000-fold dilution): 10 mM), for which the “IRF Lucia reporter activity” value in the test with RAW-Dual [3] (setting [4]) is 0.353; with RAW-Dual [3] (agonist: LPS (TLR4) 0.1 ug/mL) it was 0.393.
With `O=c1nc(N2CCOCC2)oc2c(-c3cccc4c3sc3ccccc34)cccc12` (library stock concentration (final ~1000-fold dilution): 10 mM), the “IRF Lucia reporter activity” value in the test with RAW-Dual [1] (setting [4]) was 0.298; in the test on RAW-Dual [1] (agonist: LPS (TLR4) 0.1 ug/mL), 1.03.
With `O=c1cc(N2CCOCC2)oc2c(-c3cccc4c3sc3ccccc34)cccc12`, the “IRF Lucia reporter activity” value in the test with RAW-Dual [2] (library stock concentration (final ~1000-fold dilution): 2 mM, cytotoxicity flag (confluency mask): not cytotoxic) was 2.7.
On to `COc1ccc(C2OCC3C(c4ccc(OC)c(OC)c4)OCC23)cc1OC` (stereo not drawn) (library stock concentration (final ~1000-fold dilution): 10 mM), for which the “IRF Lucia reporter activity” value in the test on RAW-Dual [1] (setting [4]) was 1.35; in the test on RAW-Dual [1] (agonist: LPS (TLR4) 0.1 ug/mL), 0.899.
For `O=C(C=Cc1ccc(O)cc1)c1ccc(O)cc1O` (library stock concentration (final ~1000-fold dilution): 10 mM) the same measures were 0.252 and 0.535.
Turning to `COC(=O)C1=C(C)NC(C)=C(C(=O)OC(C)(C)CN(C)CCC(c2ccccc2)c2ccccc2)C1c1cccc([N+](=O)[O-])c1` (stereo not drawn) (library stock concentration (final ~1000-fold dilution): 10 mM), the “IRF Lucia reporter activity” value in the test on RAW-Dual [1] (setting [4]) was found to be 0.134; with RAW-Dual [1] (agonist: LPS (TLR4) 0.1 ug/mL) it was 1.96.
For `COC(=O)C1=C(C)NC(C)=C(C(=O)OC(C)(C)CN(C)CCC(c2ccccc2)c2ccccc2)C1c1cccc([N+](=O)[O-])c1` (stereo not drawn), in the test on RAW-Dual [2] (setting [5]), the “IRF Lucia reporter activity” value was 2.39.
For `COC(=O)C1=C(C)NC(C)=C(C(=O)OC(C)(C)CN(C)CCC(c2ccccc2)c2ccccc2)C1c1cccc([N+](=O)[O-])c1.Cl` (stereo not drawn) (library stock concentration (final ~1000-fold dilution): 10 mM), the figures for the “IRF Lucia reporter activity” value in the test with RAW-Dual [1] (setting [4]) and in the test on RAW-Dual [1] (agonist: LPS (TLR4) 0.1 ug/mL) were 0.139 and 3.23, respectively.
Consider `COC(=O)C1=C(C)NC(C)=C(C(=O)OCCN(C)Cc2ccccc2)C1c1cccc([N+](=O)[O-])c1.Cl` (stereo not drawn), for which the “IRF Lucia reporter activity” value with RAW-Dual [2] (setting [5]) came out at 1.12.
In the case of `COC(=O)C1=C(C)NC(C)=C(C(=O)OC(C)(C)CN(C)CCC(c2ccccc2)c2ccccc2)C1c1cccc([N+](=O)[O-])c1.Cl` (stereo not drawn), the “IRF Lucia reporter activity” value in the test on RAW-Dual [2] (setting [5]) was 2.1.
As for `COC(=O)C1=C(C)NC(C)=C(C(=O)OCCN(C)Cc2ccccc2)C1c1cccc([N+](=O)[O-])c1.Cl` (stereo not drawn) (library stock concentration (final ~1000-fold dilution): 10 mM), the “IRF Lucia reporter activity” value stood at 0.3 in the test on RAW-Dual [1] (setting [4]) and 1.4 with RAW-Dual [1] (agonist: LPS (TLR4) 0.1 ug/mL).
For `COC(=O)c1ccc(O)c(NC(=O)COc2ccc(C34CC5CC(CC(C5)C3)C4)cc2)c1` (library stock concentration (final ~1000-fold dilution): 10 mM) the same measures were 0.925 and 1.14.
The corresponding values for `CC(C)Cc1ccc([C@@H](C)C(=O)O)cc1` (library stock concentration (final ~1000-fold dilution): 10 mM) are 0.953 and 1.08.
Consider `CCC(C)C(=O)OC1CC(C)C=C2C=CC(C)C(CCC3CC(O)CC(=O)O3)C21` (stereo not drawn) (library stock concentration (final ~1000-fold dilution): 10 mM), for which the results for the “IRF Lucia reporter activity” value in the test on RAW-Dual [1] (setting [4]) and in the test on RAW-Dual [1] (agonist: LPS (TLR4) 0.1 ug/mL) were 0.497 and 0.764, respectively.
For `CCC(C)C(=O)OC1CC(C)C=C2C=CC(C)C(CCC3CC(O)CC(=O)O3)C21` (stereo not drawn), the “IRF Lucia reporter activity” value in the test on RAW-Dual [2] (setting [5]) stood at 0.744.
In the case of `Cc1cc(C#N)cc(C)c1Oc1nc(Nc2ccc(C#N)cc2)nc(N)c1Br`, the “IRF Lucia reporter activity” value with RAW-Dual [2] (setting [5]) turned out to be 2.4.
Regarding `Cc1cc(/C=C/C#N)cc(C)c1Nc1ccnc(Nc2ccc(C#N)cc2)n1` (library stock concentration (final ~1000-fold dilution): 10 mM), the “IRF Lucia reporter activity” value is 0.03 in the test with RAW-Dual [1] (setting [4]) and 0.489 with RAW-Dual [1] (agonist: LPS (TLR4) 0.1 ug/mL).
Consider `Cc1cc(C)c(Nc2ccnc(Nc3ccc(C#N)cc3)n2)c(C)c1`, for which the “IRF Lucia reporter activity” value in the test on RAW-Dual [2] (setting [6]) was found to be 1.7.
With `Cc1cc(C)c(Nc2ccnc(Nc3ccc(C#N)cc3)n2)c(C)c1` (library stock concentration (final ~1000-fold dilution): 10 mM), the “IRF Lucia reporter activity” value came out at 0.691 with RAW-Dual [3] (setting [4]) and 0.81 in the test with RAW-Dual [3] (agonist: LPS (TLR4) 0.1 ug/mL).
Take `Cc1cc(C#N)cc(C)c1Oc1nc(Nc2ccc(C#N)cc2)nc(N)c1Br` (library stock concentration (final ~1000-fold dilution): 10 mM): the “IRF Lucia reporter activity” value with RAW-Dual [1] (setting [4]) amounted to 1.09; in the test on RAW-Dual [1] (agonist: LPS (TLR4) 0.1 ug/mL) it was 2.87.
